# From PubChem BioAssay AID1159580 (chemical genetic matrix, 2015)
# Where “and” joins values, the source holds several entries; their conditions need not be identical. Identical values can stand only once. Screen size: about 5,500 compounds; about 2,000 (36%) were called active. Another 18% or so got no clear call; they are omitted. The list shows a part of the results. Unmarked numbers belong to inactive results. Cut-off read from the data, not from the text of the source: active = normalized growth mostly below about 0.91 (no sharp cut-off); inconclusive = no clear call, values can overlap the other calls; inactive = mostly above about 0.92.
# Test: chemical genetic growth profiling, strain panel (AID 1159580);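 note: tested at 20 µM; growth read once vehicle control cultures reached saturation at 30 °C; 1 = growth at the plate median or of vehicle wells; lower values mean less growth of the strain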
# Settings: S. cerevisiae deletion strains, growth OD
smiles,measurement,setting,value
Oc1cc(O)c2c(c1)O[C@H](c1ccc(O)c(O)c1)[C@H](O)C2,normalized growth,"locus YAL021C, strain ccr4, stronger effect = lower value",1.02
same,normalized growth,"locus YAL026C, strain drs2, stronger effect = lower value",1.01
same,normalized growth,"locus YAL030W, strain snc1, stronger effect = lower value",1
same,normalized growth,"locus YBL061C, strain skt5, stronger effect = lower value",1.02
same,normalized growth,"locus YBR009C, strain hhf1, stronger effect = lower value",1.02
same,normalized growth,"locus YBR021W, strain FUR4, stronger effect = lower value",1.21 [resistant] (active)
same,normalized growth,"locus YBR023C, strain chs3, stronger effect = lower value",1.01
same,normalized growth,"locus YBR171W, strain sec66, stronger effect = lower value",1.02
same,normalized growth,"locus YBR229C, strain ROT2, stronger effect = lower value",1
same,normalized growth,"locus YBR231C, strain swc5, stronger effect = lower value",1.02
same,normalized growth,"locus YBR279W, strain paf1, stronger effect = lower value",1.01
same,normalized growth,"locus YCL011C, strain gbp2, stronger effect = lower value",1.01
same,normalized growth,"locus YCL016C, strain dcc1, stronger effect = lower value",1
same,normalized growth,"locus YCL029C, strain bik1, stronger effect = lower value",0.976
same,normalized growth,"locus YCL061C, strain MRC1, stronger effect = lower value",1.01
same,normalized growth,"locus YCL069W, strain vba3, stronger effect = lower value",1.01
same,normalized growth,"locus YCR088W, strain abp1, stronger effect = lower value",1.01
same,normalized growth,"locus YDL005C, strain med2, stronger effect = lower value",1.01
same,normalized growth,"locus YDL035C, strain GPR1, stronger effect = lower value",1.03
same,normalized growth,"locus YDL040C, strain nat1, stronger effect = lower value",0.998
same,normalized growth,"locus YDL074C, strain BRE1, stronger effect = lower value",1
same,normalized growth,"locus YDL101C, strain DUN1, stronger effect = lower value",1
same,normalized growth,"locus YDL185W, strain tfp1, stronger effect = lower value",0.953
same,normalized growth,"locus YDL192W, strain arf1, stronger effect = lower value",0.992
same,normalized growth,"locus YDR001C, strain nth1, stronger effect = lower value",1
same,normalized growth,"locus YDR069C, strain doa4, stronger effect = lower value",1
same,normalized growth,"locus YDR101C, strain arx1, stronger effect = lower value",0.986
same,normalized growth,"locus YDR137W, strain rgp1, stronger effect = lower value",1.02
same,normalized growth,"locus YDR150W, strain NUM1, stronger effect = lower value",0.984
same,normalized growth,"locus YDR159W, strain sac3, stronger effect = lower value",1.06
same,normalized growth,"locus YDR162C, strain NBP2, stronger effect = lower value",1.03
same,normalized growth,"locus YDR195W, strain ref2",0.968
same,normalized growth,"locus YDR297W, strain sur2, stronger effect = lower value",1.01
same,normalized growth,"locus YDR318W, strain mcm21, stronger effect = lower value",0.995
same,normalized growth,"locus YDR334W, strain swr1, stronger effect = lower value",1.01
same,normalized growth,"locus YDR335W, strain msn5, stronger effect = lower value",0.994
same,normalized growth,"locus YDR388W, stronger effect = lower value",0.995
same,normalized growth,"locus YDR392W, strain spt3, stronger effect = lower value",1.01
same,normalized growth,"locus YDR502C, strain sam2, stronger effect = lower value",1.01
same,normalized growth,"locus YEL003W, strain gim4, stronger effect = lower value",1.01
same,normalized growth,"locus YEL037C, strain rad23, stronger effect = lower value",1.02
same,normalized growth,"locus YEL061C, strain CIN8 (second series), stronger effect = lower value",1
same,normalized growth,"locus YEL061C, strain CIN8, stronger effect = lower value",0.994
same,normalized growth,"locus YER015W, strain faa2, stronger effect = lower value",1
same,normalized growth,"locus YER016W, strain bim1, stronger effect = lower value",1.01
same,normalized growth,"locus YER110C, stronger effect = lower value",0.969
same,normalized growth,"locus YER111C, strain swi4, stronger effect = lower value",1
same,normalized growth,"locus YER155C, strain BEM2 (second series), stronger effect = lower value",1.02
same,normalized growth,"locus YER155C, strain BEM2, stronger effect = lower value",1
same,normalized growth,"locus YER167W, strain BCK2, stronger effect = lower value",1.02
same,normalized growth,"locus YFR010W, strain ubp6, stronger effect = lower value",1.01
same,normalized growth,"locus YGL078C, strain dbp3, stronger effect = lower value",0.997
same,normalized growth,"locus YGL086W, strain mad1, stronger effect = lower value",0.994
same,normalized growth,"locus YGL167C, strain pmr1, stronger effect = lower value",1.01
same,normalized growth,"locus YGL173C, strain kem1, stronger effect = lower value",1.01
same,normalized growth,"locus YGL227W, strain vid30, stronger effect = lower value",1.01
same,normalized growth,"locus YGL240W, strain doc1, stronger effect = lower value",1.04
same,normalized growth,"locus YGL248W, strain PDE1, stronger effect = lower value",1
same,normalized growth,"locus YGL253W, strain hxk2, stronger effect = lower value",1.02
same,normalized growth,"locus YGR135W, strain pre9, stronger effect = lower value",1.01
same,normalized growth,"locus YGR252W, strain gcn5, stronger effect = lower value",1.13
same,normalized growth,"locus YHR013C, strain ard1, stronger effect = lower value",0.995
same,normalized growth,"locus YHR027C, strain rpn1, stronger effect = lower value",1.01
same,normalized growth,"locus YHR030C, strain SLT2, stronger effect = lower value",1 and 0.992
same,normalized growth,"locus YHR079C, strain IRE1 (second series), stronger effect = lower value",0.975
same,normalized growth,"locus YHR079C, strain IRE1, stronger effect = lower value",0.992
same,normalized growth,"locus YHR094C, strain hxt1, stronger effect = lower value",0.992
same,normalized growth,"locus YHR129C, strain ARP1, stronger effect = lower value",1
same,normalized growth,"locus YHR142W, strain chs7, stronger effect = lower value",1.02
same,normalized growth,"locus YHR200W, strain rpn10, stronger effect = lower value",0.983
same,normalized growth,"locus YIL066C, strain RNR3, stronger effect = lower value",1.01
same,normalized growth,"locus YIL073C, strain SPO22, stronger effect = lower value",0.997
same,normalized growth,"locus YIL125W, strain kgd1, stronger effect = lower value",0.996
same,normalized growth,"locus YIR030C, strain dcg1, stronger effect = lower value",0.986
same,normalized growth,"locus YJL092W, strain hpr5, stronger effect = lower value",1.02
same,normalized growth,"locus YJL095W, strain BCK1 (second series), stronger effect = lower value",1.01
same,normalized growth,"locus YJL095W, strain BCK1, stronger effect = lower value",0.984 and 1
same,normalized growth,"locus YJL115W, strain asf1, stronger effect = lower value",1
same,normalized growth,"locus YJL129C, strain trk1, stronger effect = lower value",1.02
same,normalized growth,"locus YJL134W, strain LCB3, stronger effect = lower value",0.991
same,normalized growth,"locus YJL154C, strain vps35, stronger effect = lower value",1.01
same,normalized growth,"locus YJL164C, strain tpk1, stronger effect = lower value",1
same,normalized growth,"locus YJL166W, strain qcr8, stronger effect = lower value",1.02
same,normalized growth,"locus YJL168C, strain set2, stronger effect = lower value",0.98
same,normalized growth,"locus YJL187C, strain SWE1 (second series), stronger effect = lower value",0.994
same,normalized growth,"locus YJL187C, strain SWE1, stronger effect = lower value",1
